# Measurements taken from ChEMBL document CHEMBL2218924, “A broad activity screen in support of a chemogenomic map for kinase signalling research and drug discovery” (Biochem J, 2013).
# Experiments:
# [1] = target: Tyrosine-protein kinase SYK (Homo sapiens) (UniProt P43405); details: at 10 µM
# [2] = target: T1, Mitogen-activated protein kinase kinase kinase 7 (Homo sapiens) (UniProt O43318); details: at 1 µM
# T1 sequence (whole entry): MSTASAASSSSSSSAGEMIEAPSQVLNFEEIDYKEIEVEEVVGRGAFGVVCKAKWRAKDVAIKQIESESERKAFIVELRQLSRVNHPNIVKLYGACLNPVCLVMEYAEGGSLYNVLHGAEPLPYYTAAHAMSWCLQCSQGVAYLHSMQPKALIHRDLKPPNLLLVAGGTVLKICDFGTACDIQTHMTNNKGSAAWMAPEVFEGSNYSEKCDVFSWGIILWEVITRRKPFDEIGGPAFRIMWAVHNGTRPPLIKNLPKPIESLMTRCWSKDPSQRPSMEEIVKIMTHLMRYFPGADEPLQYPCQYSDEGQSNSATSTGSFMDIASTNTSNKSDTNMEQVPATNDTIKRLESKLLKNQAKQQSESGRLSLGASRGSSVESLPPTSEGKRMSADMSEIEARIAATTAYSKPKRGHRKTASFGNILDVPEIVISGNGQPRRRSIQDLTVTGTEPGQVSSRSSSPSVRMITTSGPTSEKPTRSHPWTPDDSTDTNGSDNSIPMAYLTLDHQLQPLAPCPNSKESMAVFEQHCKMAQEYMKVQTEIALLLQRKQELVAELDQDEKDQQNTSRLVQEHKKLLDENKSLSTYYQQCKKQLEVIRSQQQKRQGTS
# [3] = target: T1, Mitogen-activated protein kinase kinase kinase 7 (Homo sapiens); details: at 10 µM
# [4] = target: T2, Serine/threonine-protein kinase TAO1 (Homo sapiens) (UniProt Q7L7X3); details: at 1 µM
# T2 sequence (whole entry): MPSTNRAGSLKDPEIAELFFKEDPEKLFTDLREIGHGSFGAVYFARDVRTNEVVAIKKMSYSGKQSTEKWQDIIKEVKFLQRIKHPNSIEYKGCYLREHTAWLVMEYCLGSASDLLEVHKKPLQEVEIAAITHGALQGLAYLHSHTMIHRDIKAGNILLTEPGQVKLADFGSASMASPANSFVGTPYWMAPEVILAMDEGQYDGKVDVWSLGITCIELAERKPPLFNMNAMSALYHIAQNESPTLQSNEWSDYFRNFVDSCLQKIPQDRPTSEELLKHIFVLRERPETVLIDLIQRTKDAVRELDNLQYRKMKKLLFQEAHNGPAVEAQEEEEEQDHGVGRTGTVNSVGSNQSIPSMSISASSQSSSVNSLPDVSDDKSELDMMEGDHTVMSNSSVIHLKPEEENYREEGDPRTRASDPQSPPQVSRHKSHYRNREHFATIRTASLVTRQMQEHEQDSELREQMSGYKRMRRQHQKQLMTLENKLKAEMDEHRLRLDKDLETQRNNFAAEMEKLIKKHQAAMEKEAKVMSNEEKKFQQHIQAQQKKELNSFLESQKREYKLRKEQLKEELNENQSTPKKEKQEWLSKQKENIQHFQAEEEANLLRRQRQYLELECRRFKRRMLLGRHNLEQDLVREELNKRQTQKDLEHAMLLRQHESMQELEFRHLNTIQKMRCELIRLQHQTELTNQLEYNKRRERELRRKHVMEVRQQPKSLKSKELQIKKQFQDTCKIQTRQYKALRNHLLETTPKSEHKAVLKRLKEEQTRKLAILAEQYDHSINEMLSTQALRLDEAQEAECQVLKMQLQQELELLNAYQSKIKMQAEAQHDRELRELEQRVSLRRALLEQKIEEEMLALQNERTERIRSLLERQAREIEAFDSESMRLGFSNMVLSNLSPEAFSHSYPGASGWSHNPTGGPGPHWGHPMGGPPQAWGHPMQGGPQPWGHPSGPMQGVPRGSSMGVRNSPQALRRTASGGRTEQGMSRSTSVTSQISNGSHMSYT
# [5] = target: T2, Serine/threonine-protein kinase TAO1 (Homo sapiens); details: at 10 µM
# [6] = target: T3, Serine/threonine-protein kinase TAO2 (Homo sapiens) (UniProt Q9UL54); details: at 1 µM
# T3 sequence (whole entry): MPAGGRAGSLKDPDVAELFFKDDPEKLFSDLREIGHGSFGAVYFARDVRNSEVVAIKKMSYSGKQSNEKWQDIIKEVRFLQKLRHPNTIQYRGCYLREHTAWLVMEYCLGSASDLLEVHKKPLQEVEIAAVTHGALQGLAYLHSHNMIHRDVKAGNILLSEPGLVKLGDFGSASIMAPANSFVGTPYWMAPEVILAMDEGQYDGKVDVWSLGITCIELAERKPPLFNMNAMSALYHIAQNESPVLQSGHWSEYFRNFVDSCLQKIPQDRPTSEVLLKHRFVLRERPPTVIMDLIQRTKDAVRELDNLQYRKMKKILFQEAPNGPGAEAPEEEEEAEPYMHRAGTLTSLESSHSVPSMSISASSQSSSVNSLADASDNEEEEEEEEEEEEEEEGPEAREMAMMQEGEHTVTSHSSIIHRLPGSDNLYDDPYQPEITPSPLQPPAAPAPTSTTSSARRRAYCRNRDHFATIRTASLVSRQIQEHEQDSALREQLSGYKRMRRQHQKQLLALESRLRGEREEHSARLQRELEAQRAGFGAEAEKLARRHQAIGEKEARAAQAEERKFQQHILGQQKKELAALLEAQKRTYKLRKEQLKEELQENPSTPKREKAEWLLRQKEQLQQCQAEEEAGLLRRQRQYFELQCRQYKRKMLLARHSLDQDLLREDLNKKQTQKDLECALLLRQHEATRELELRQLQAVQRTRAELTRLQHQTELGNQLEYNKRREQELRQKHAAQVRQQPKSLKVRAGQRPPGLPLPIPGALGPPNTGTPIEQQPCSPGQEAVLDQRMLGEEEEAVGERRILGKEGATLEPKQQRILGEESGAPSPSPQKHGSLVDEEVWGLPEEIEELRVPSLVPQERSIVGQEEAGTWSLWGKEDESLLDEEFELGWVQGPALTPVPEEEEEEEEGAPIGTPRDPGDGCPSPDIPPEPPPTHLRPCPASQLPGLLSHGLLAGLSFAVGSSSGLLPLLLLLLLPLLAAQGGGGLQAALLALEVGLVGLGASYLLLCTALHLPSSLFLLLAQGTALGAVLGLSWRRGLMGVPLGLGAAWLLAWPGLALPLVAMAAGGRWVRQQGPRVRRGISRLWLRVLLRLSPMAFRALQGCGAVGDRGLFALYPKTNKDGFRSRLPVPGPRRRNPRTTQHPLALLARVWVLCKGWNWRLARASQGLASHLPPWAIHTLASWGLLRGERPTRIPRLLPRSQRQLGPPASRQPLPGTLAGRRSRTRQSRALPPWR
# [7] = target: T3, Serine/threonine-protein kinase TAO2 (Homo sapiens); details: at 10 µM
# [8] = target: T4, Serine/threonine-protein kinase TAO3 (Homo sapiens) (UniProt Q9H2K8); details: at 1 µM
# T4 sequence (whole entry): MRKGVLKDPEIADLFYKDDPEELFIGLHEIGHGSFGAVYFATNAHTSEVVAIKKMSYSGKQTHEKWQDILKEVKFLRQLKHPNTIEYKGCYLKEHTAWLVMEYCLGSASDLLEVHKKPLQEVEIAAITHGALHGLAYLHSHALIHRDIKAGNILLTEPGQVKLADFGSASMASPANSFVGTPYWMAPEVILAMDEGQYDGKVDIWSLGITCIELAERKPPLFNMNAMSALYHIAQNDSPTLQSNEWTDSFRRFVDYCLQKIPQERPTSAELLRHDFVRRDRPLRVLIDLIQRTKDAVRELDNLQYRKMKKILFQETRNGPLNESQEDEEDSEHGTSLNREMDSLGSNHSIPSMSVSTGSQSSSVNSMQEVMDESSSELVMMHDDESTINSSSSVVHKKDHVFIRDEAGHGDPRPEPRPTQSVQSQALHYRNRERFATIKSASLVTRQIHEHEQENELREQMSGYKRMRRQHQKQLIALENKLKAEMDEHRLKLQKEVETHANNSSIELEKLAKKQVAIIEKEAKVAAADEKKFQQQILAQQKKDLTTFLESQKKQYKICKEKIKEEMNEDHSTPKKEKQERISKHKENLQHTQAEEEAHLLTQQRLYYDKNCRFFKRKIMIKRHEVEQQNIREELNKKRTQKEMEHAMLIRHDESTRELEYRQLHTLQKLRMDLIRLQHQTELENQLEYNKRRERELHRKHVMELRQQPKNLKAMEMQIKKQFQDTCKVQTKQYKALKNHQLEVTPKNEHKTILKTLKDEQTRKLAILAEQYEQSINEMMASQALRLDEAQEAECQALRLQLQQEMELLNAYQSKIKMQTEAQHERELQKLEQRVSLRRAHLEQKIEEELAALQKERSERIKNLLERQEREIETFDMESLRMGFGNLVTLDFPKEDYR
# [9] = target: T4, Serine/threonine-protein kinase TAO3 (Homo sapiens); details: at 10 µM
# [10] = target: T5, Serine/threonine-protein kinase TBK1 (Homo sapiens) (UniProt Q9UHD2); details: at 1 µM
# T5 sequence (whole entry): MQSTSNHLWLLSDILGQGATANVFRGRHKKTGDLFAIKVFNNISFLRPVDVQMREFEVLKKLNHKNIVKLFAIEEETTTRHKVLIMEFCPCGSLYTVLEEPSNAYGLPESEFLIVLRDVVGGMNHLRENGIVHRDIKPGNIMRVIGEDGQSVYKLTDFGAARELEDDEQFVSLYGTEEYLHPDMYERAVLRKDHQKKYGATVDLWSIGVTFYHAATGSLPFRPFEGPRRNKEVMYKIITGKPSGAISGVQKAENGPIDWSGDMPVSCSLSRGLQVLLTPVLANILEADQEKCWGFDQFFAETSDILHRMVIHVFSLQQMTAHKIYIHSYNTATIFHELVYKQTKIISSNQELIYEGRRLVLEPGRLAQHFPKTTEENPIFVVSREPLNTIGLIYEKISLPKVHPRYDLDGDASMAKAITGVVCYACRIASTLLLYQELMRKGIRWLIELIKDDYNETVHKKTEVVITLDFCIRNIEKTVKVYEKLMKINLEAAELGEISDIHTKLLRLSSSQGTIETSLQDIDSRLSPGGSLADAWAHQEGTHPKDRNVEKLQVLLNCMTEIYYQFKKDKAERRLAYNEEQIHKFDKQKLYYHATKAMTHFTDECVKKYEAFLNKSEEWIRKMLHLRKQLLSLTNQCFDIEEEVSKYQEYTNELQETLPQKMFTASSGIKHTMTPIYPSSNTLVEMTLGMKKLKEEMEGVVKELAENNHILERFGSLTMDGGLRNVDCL
Compound,residual activity [1] [%],residual activity [2] [%],residual activity [3] [%],residual activity [4] [%],residual activity [5] [%],residual activity [6] [%],residual activity [7] [%],residual activity [8] [%],residual activity [9] [%],residual activity [10] [%]
CC#CC(=O)Nc1cc2c(Nc3ccc(F)c(Cl)c3)ncnc2cn1,87,91,96,104,89,97,80,96,95,78
Cn1cc(/C=C2\C(=O)Nc3ccc(S(N)(=O)=O)cc32)c2ccccc21,28,92,77,74,37,100,88,74,66,8
Cc1nc(-c2ccccc2)c(-c2ccncc2)o1,116,103,97,103,79,120,108,107,101,102
COc1ccc(S(=O)(=O)N(CCO)c2ccccc2CN(C)C/C=C/c2ccc(Cl)cc2)cc1,69,93,82,97,83,105,88,86,84,73
Oc1ccc(-c2nc(-c3ccc(F)cc3)c(-c3ccncc3)[nH]2)cc1,100,104,101,102,69,106,68,111,84,110
COc1cccc(-c2cc(=O)c3ccccc3o2)c1N,113,101,98,99,85,112,92,95,87,97
CO[C@H]1C[C@@H]2CC[C@@H](C)[C@@](O)(O2)C(=O)C(=O)N2CCCC[C@H]2C(=O)O[C@H]([C@H](C)C[C@@H]2CC[C@@H](O)[C@H](OC)C2)CC(=O)[C@H](C)/C=C(\C)[C@@H](O)[C@@H](OC)C(=O)[C@H](C)C[C@H](C)/C=C/C=C/C=C/1C,78,89,82,102,87,99,96,97,85,63
Cc1ccc(S(=O)(=O)/C=C/C#N)cc1,109,96,88,94,87,88,109,92,98,87
CC(C)n1cnc2c(NCc3ccccc3)nc(NCCCO)nc21,105,96,92,87,81,100,101,97,88,79
COc1cc2ncnc(N3CCN(C(=O)Nc4ccc(Oc5ccccc5)cc4)CC3)c2cc1OC,83,85,82,94,78,95,64,85,77,57
Oc1ccc(Nc2nc(-c3ccc(Cl)cc3)cs2)cc1,114,112,98,106,85,118,89,99,95,114
COc1cc2ncnc(Nc3ccc(O)c(Br)c3)c2cc1OC,68,81,62,86,48,98,75,82,61,41
C[C@@H](N)[C@H]1CC[C@H](C(=O)Nc2ccncc2)CC1,102,109,113,93,78,112,109,105,103,107
O=C1Nc2cc(Br)ccc2/C1=C1/Nc2ccccc2/C1=N\O,37,89,81,68,58,75,91,68,82,8
NC(=O)c1ccc2[nH]c(-c3ccc(Oc4ccc(Cl)cc4)cc3)nc2c1,96,92,81,89,72,88,99,98,79,67
Cn1cnc2cc3c(Nc4cccc(Br)c4)ncnc3cc21,86,98,106,–,73,98,98,94,93,83
O=C1NC(=O)/C(=C\c2ccc3nccnc3c2)S1,92,94,93,71,14,99,44,72,16,56
Cn1nc2c3c(cccc31)C(=O)c1ccccc1-2,100,87,46,94,88,–,95,91,90,67
COc1cc2ncnc(Nc3ccc(NC(=O)c4ccccc4)cc3)c2cc1OC,88,107,96,–,94,98,83,102,84,96
Cc1cncc2cccc(S(=O)(=O)N3CCCN(C(=O)CN)C[C@H]3C)c12,85,88,83,81,28,–,–,93,65,68
